Giardia killer: kills Giardia lamblia; Giardia lamblia trophozoite viability; activity change, % at 7.66 µM, hits read low; 0.15% of 340,000 active; AID 540267; in the data active = activity change below about -80%; inconclusive = between about -30% and that limit;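 also: parasites exposed to compound for two days anaerobically before the ATP read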
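Each well holds 100 Giardia trophozoites and compound. After two days (48 hrs) at 37 deg C in anaerobic conditions, ATP is quantified by luminescence.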
Vif-APOBEC3G blk: Vif-A3G binding inhibition | Q9HC16 | HeLa A3G-eYFP + Vif (tagged APOBEC3G with the HIV-1 protein that degrades it), YFP fluorescence, overnight | Potency, µM (series often up to 46.1 µM), most hits filed as inhibitors | 0.076% of 410,000 active | AID 602310; also: nearly all actives have a fitted effect of over 60% in size
Target sequence (Q9HC16 whole entry, looked up): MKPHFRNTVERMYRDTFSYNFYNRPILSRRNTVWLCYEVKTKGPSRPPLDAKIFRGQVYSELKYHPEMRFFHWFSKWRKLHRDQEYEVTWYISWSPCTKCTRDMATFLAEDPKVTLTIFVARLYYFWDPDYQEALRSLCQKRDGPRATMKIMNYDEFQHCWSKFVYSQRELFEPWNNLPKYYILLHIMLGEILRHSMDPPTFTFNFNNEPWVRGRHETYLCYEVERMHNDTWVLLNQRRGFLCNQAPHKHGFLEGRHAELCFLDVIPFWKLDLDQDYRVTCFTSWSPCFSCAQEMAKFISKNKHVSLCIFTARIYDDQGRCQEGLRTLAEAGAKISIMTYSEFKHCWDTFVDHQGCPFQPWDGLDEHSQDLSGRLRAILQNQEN
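Read-out is eYFP fluorescence (Ex 488/Em 500-530) from Vif-expressing HeLa A3G-eYFP cells; more signal means A3G escaped Vif-mediated degradation. Cells plated overnight, compound pinned in, incubated overnight at 37 deg C.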
MCF10A rerep: DNA re-replication induction in MCF 10a cells; 2.9% of 350,000 active; MCF 10A DNA re-replication, Hoechst nuclear intensity, 48 h; Potency, µM (top dose mostly 46.1 µM), hits mostly activators; also: nearly all actives have a fitted effect of over 50% in size
SW480 rerep: inducers of DNA re-replication in SW480 colon cancer cells | SW480 DNA re-replication, Hoechst DNA content imaging, 48 h | Potency, µM (highest dose often 46.1 µM), most hits filed as activators | 1.8% of 340,000 active | AID 624297; also: nearly all actives have a fitted effect of over 55% in size
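First, 250 cells per well were seeded. Next, compound or vehicle (23 nL) was pinned in, plates sat 48 hr at 37 C. Finally Hoechst was added for 40 min before fluorescence scanning.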
Vif-APOBEC3F blk: blocks the Vif interaction with APOBEC3F | HeLa A3F-eYFP + Vif (tagged APOBEC3F with the HIV-1 protein that degrades it), YFP fluorescence increase | Potency, µM (top dose mostly 46.1 µM) | 0.2% of 390,000 active | AID 602313; also: nearly all actives have a fitted effect of over 65% in size
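HeLa cells stably expressing Vif plus C-terminally eYFP-tagged A3F were seeded, incubated overnight at 37 deg C, dosed with compound, incubated overnight again at 37 deg C. Yellow fluorescence (Ex 488/Em 500-530) reported blocked Vif-mediated A3F-eYFP degradation.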
IL-1B inflam inh: blocks inflammasome-driven IL-1 beta release; THP-1 LPS/ATP IL-1B secretion, AlphaLISA, 16 h; hits give low values; activity change, % at 57.5 µM; 4.7% of 360,000 active; in the data active = activity change below about -50%; inconclusive = mostly about -30% to -49%
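THP-1 cells pretreated 1 hr with compounds (up to 57.5 uM final), then stimulated with LPS (250 ng/mL final) plus ATP (1.25 mM final); secreted IL-1B measured by AlphaLISA after 16 hr, decreased signal indicating inhibition.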
Numbers stand for hits; n = inactive; u = inconclusive; x = no result given; [ ] = remark or other dose. Compounds with a hit are over-represented: about 6.9% of the library has one in this group of screens. Unless noted, calls follow the shape of the dose curve; as a rule, active = well fitted curve in the direction sought with a large enough effect; inconclusive = small, poorly fitted or top-dose-only effect, or another doubt; inactive = no such curve, though single readings can be large; an effect the other way counts as inactive or inconclusive.

SMILES | Giardia killer | Vif-APOBEC3G blk | MCF10A rerep | SW480 rerep | Vif-APOBEC3F blk | IL-1B inflam inh
Cc1no[n+]([O-])c1COc1ccc(/C=C2\NC(=S)NC2=O)cc1 | n | n | n | n | n | -53
Cc1cccc(Cn2c(=O)n(CCCC(=O)NCc3ccccc3Cl)c(=O)c3ccccc32)c1 | x | n | x | x | n | x
CC1(C)Cc2c(C#N)c(OCC(=O)c3ccc(Cl)cc3)nc(-c3ccco3)c2CO1 | n | n | n | n | n | n
Brc1ccccc1-c1nnc2sc(-c3ccc4c(c3)OCCO4)nn12 | n | u | 6.51µM | u | n | u
COC(=O)c1ccc(/C=C/c2c(-c3ccsc3)oc3ccc(N4CCOCC4)cc23)cc1 | n | n | 5.8µM | n | n | n
Cc1sc2nc3c4ccccc4c(NCc4ccco4)nn3c(=O)c2c1C | n | n | 2.6µM | 4.6µM | n | n
CC[C@]12c3[nH]c4cc(-c5ccco5)ccc4c3CCN1C(=O)[C@@H](CC(=O)NCc1cccc(C(F)(F)F)c1)C[C@@H]2C(=O)N1CCN(C(=O)C2CC2)CC1 | u | n | n | n[9.22 µM] | n | n
Cc1ccc(Cn2c(C(=O)NCCCN3CCOCC3)cc3sccc32)cc1 | n | n | n | n | n | n
CC(=O)c1ccc(-c2ccc(C3C4C=CCCC4(C)C(=O)N3Cc3ccccc3)c(F)c2)cc1 (centres undefined) | n | n | x | x | x | x
CC(C)C(N)c1csc(Nc2cc(Oc3ccccc3)ncn2)n1 (centres undefined) | x | n | x | x | x | -91
CCN1c2ccccc2-c2nc(SCC(=O)NCc3ccc(C)cc3)ncc2S1(=O)=O | x | n | x | x | n | x
Cc1ccc(S(=O)(=O)NCCc2nnc3ccc(SCC(=O)Nc4ccc(OC(F)(F)F)cc4)nn23)cc1 | x | n | x | x | n | x
CCC(C)(C)c1ccc(OCCCC[n+]2cccc(C)c2)c(C(C)(C)CC)c1 | n | n | u | u | n | -179.9
Fc1cc(F)c2nc(Nc3nc4cc5c(cc4s3)OCO5)sc2c1 | n | u | 15µM | n | u | n
CCOC(=O)C(NC(=O)CCl)(Nc1sc(C)c(CC)c1C#N)C(F)(F)F (centres undefined) | n | n | u | 16µM | n | -107
Cc1ccc(NC(=O)CSc2nc3c(sc4ccccc43)c(=O)n2CCCC(=O)NC2CCCC2)cc1C | x | n | x | x | n | x
COCCCNCCCOc1ccc(C(C)(C)c2ccccc2)cc1 | n | n | n | u | n | u
CCCCN(C)c1ncnc2c1cnn2-c1cccc(Cl)c1 | x | n | x | x | n | x
COc1ccc(CN2CCC3CC2c2cc(-c4cccc(C)c4)ccc23)cc1 (centres undefined) | u | n | 9.2µM | u | u | n
Cc1cc(NC(=O)CCCn2c(C)c3cnn(-c4ccccc4)c(=O)c3c2C)ccc1Br | x | n | x | x | n | x
Cc1nn(CC(=O)N2c3ccccc3NC(=O)C2(C)C)c(C)c1[N+](=O)[O-] | n | n | u | n | n | n
CCOC(=O)C1CCN(C(c2ccccc2)c2c(O)cc(C)n(Cc3ccco3)c2=O)CC1 (centres undefined) | x | n | x | x | n | x
Cc1cc(C)nc(/N=C(\N)Nc2ccc(S(=O)(=O)O)cc2)n1 | n | n | n | n | n | n
Cc1c(C)n(Cc2ccccc2)c2ccc(C(=O)OCCCN(C)C)cc12 | n | n | 20.6µM | u | n | -108.8
CC(C)Oc1ccc(CNC(=O)CCCN2C(=O)c3cccnc3Oc3ccc(Cl)cc32)cc1 | x | n | x | x | n | x
SMILES | Giardia killer | Vif-APOBEC3G blk | MCF10A rerep | SW480 rerep | Vif-APOBEC3F blk | IL-1B inflam inh
NC(=O)c1ccc(NC(=O)COC(=O)/C=C/c2cn(-c3ccccc3)nc2-c2cccnc2)cc1 | n | n | n | 5.2µM | u | n
O=C(CSc1nnc(-c2cccnc2)o1)c1cc2ccccc2oc1=O | n | n | u | n | n | n
COc1cccc(NC(=O)C(=O)N/N=C(\C)CC(=O)Nc2ccc(NC(C)=O)cc2)c1 | n | n | n | n | n | n
CC1=Nc2cc(C(=O)NCC3CCCO3)ccc2Sc2ccc(C)cc21 (centres undefined) | n | n | 2.06µM | 1.03µM | n | n
CCn1nnc(-c2ccccc2NC(=O)c2cc(OC)c(OC)c(OC)c2)n1 | n | n | u | 15µM | n | n
O=C(CSc1nncn2c1cc1sccc12)Nc1ccc(Br)cc1F | x | n | x | x | n | x
COc1ccc(CNCc2cc(C)c(OC)cc2C)c(OC)c1 | n | n | u | u | n | -63.0
CN(C)c1ccc(C(=O)/C=C/c2ccco2)cc1 | n | n | n | n | n | -100.9
O=C(Nc1ccc2oc(-c3ccccc3F)nc2c1)c1ccc2c(c1)OCCO2 | n | n | u | n | n | -54
CC(=O)OCC(NC(=O)C(COCc1ccccc1)NC(=O)OC(C)(C)C)C1OC(n2cc(C)c(=O)[nH]c2=O)C(OC(C)=O)C1OC(C)=O (centres undefined) | n | n | x | x | x | x
CC1(C)CC(=O)C2=C(C1)N=C1c3ccccc3C(=O)C1C2c1ccc(Cl)cc1 (centres undefined) | n | n | n | n | n | -59.5
COc1ccc(-c2ccc3oc(-c4ccsc4)cc(=O)c3c2)cn1 | u | n | n | 2.9µM | n | n
O=C(CSc1c2c(nc3ccc(Cl)cc13)CCCC2)N1CCN(C(=O)c2ccco2)CC1 | n | u | u | n | n | -79
CCN1CCN(c2cc(C)c3cc(NC(=S)N4CC(C)CC(C)C4)ccc3n2)CC1 (centres undefined) | n | n | u | u | n | -89.1
O=C(Nc1ccccc1Cc1ccccc1)c1ccccc1NS(=O)(=O)c1ccc(Cl)s1 | n | n | 9.2µM | u | n | n
O=C(NCc1ccccc1)c1cnc2sc(N3CCCC3)nn2c1=O | x | n | x | x | n | x
COc1ccc2c(c1)CCc1sc(NC(=O)c3ccc(Br)cc3)nc1-2 | x | n | x | x | n | x
CC(=O)C1=C(C)OC(N)=C(C#N)C1c1cc2cccc(C)c2nc1Cl (centres undefined) | n | n | n | n | n | n
CCSc1nc(-c2ccc(OC)cc2)cc(-c2ccccc2)c1C#N | n | n | u | n | n | n
COc1ccc(C2=NN(CN3C(=O)C(=O)c4ccccc43)C(c3ccc(OC)cc3)C2)cc1 (centres undefined) | n | n | n | 5.8µM | n | n
COc1cc(OC)c(NC(=O)CCCn2nc(C)c3sc4ccccc4c3c2=O)cc1Cl | x | n | x | x | n | x
CCC(=O)N1CCN(c2ccc(Cl)cc2NC(=O)c2ccc([N+](=O)[O-])o2)CC1 | -100.6 | n | u | 9.2µM | n | n
CCOC(=O)C(C)NC(=O)c1c2c(nc3ccccc13)C(=O)N(C1CCCCC1)C2 (centres undefined) | x | n | x | x | n | x
COc1ccc(C2CC(c3ccc(Br)cc3)=NN2C(=O)CN2CCCC2)cc1 (centres undefined) | n | n | n | n | n | -62
CN(C)CCCNC(=O)C[C@H]1C[C@H](C(=O)N2CCCCC2)[C@@]2(CCc3ccccc3)c3[nH]c4cc(-c5ccco5)ccc4c3CCN2C1=O | n | n | u | n | n | n
Cc1ccccc1N=C1Nc2ccc(Cl)cc2N[C@]12C[C@H]1CCCC(=O)N3CC[C@@H](C2)[C@@H]13 | x | n | x | x | x | x
CCOc1ccc2cc(/C=C/C(=O)c3ccco3)c(Cl)nc2c1 | n | n | 5.8µM | 16µM | n | u
CCCOC(=O)CSc1nnc2ccc3ccccc3n12 | x | n | x | x | n | x
CCN(CC)S(=O)(=O)c1cccc(NC(=O)CSc2nc3ccccc3[nH]2)c1 | n | n | n | n | n | -57.3
